Data as given in PubChem BioAssay (NCATS).
Records with an inconclusive call do not appear. Active and inactive are the calls of the source. Unless noted, calls come from the whole dose curve; as a rule, active = well fitted curve in the direction sought with a large enough effect; inconclusive = small, poorly fitted or top-dose-only effect, or another doubt; inactive = no such curve, though single readings can be large; an effect the other way counts as inactive or inconclusive.

Assays:
[1] = qHTS to identify inhibitors of the type 1 interferon - major histocompatibility complex class I in skeletal muscle: primary screen against the NCATS Mechanism Interrogation Plate v5.0 (MIPE) Libary (AID 1347411);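 note: plate controls were vehicle for no effect and reference inhibitor for full effect; nearly all actives have a fitted effect of over 65% in size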
Summary of the method: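 Seed engineered human myoblasts (HLA-B HiBit) in medium without dexamethasone containing 4 ng/ml IFN-beta; after 1 hr add compound titrations (top 46 uM final). Incubate 24 hrs at 37 C, lyse 10 min with HiBiT reagent, read luminescence.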

[2] = Primary qHTS for inhibitors of nuclear receptor binding SET domain protein 2 (NSD2) in an isogenic RCH-ACV NSD2 p.E1099K mutant (9B) (AID 1645876); note: nearly all actives have a fitted effect of over 70% in size; note: potency is the fitted concentration of half-maximal effect; for activity change, negative = viability loss: % is set by controls: 0 for no effect and ±100 for the full control effect
[3] = Primary qHTS for inhibitors of nuclear receptor binding SET domain protein 2 (NSD2) in an RCH-ACV wild type WT cells (2C) (AID 1645877); note: nearly all actives have a fitted effect of over 70% in size; note: potency is the fitted concentration of half-maximal effect; for activity change, negative = cell killing: % is set by controls: 0 for no effect and ±100 for the full control effect
[4] = molecular target: Glutathione peroxidase 1 (Homo sapiens) (UniProt P07203); experiment: Primary qHTS Assay for Inhibitors of Recombinant Selenoprotein Glutathione Peroxidase 1 (GPX1) (AID 1845191); note: nearly all actives have a fitted effect of over 65% in size; for activity, negative = inhibition: % is set by controls: 0 for no effect and ±100 for the full control effect
Summary of the method: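 NADPH consumption tracked by fluorescence at 340/450 nm between t=0 and t=15 min, room temperature. Final mix: 10 nM GPX1, 100 nM glutathione reductase, 1 mM GSH, 0.5 mM NADPH, 0.5 mM cumene hydroperoxide, 0.01% BSA; 30 min compound–enzyme preincubation.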

[5] = molecular target: Phospholipid hydroperoxide glutathione peroxidase GPX4 (Homo sapiens) (UniProt P36969); experiment: Primary qHTS Assay for Inhibitors of Recombinant Selenoprotein Glutathione Peroxidase 4 (GPX4) (AID 1845192); details: outcome: dose series up to 50 µM unless noted; note: nearly all actives have a fitted effect of over 65% in size; for activity change, negative = inhibition: series mostly up to about 50 µM; % is set by controls: 0 for no effect and ±100 for the full control effect
Summary of the method: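 NADPH consumption followed by fluorescence at 340/450 nm, t=0 and after 15 min at room temperature. Reaction started with cumene hydroperoxide (0.5 mM final) after 30 min compound–GPX4 preincubation; final 200 nM GPX4, 100 nM GR, 1 mM GSH, 0.5 mM NADPH.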

[6] = qHTS drug screen for cell cycle checkpoint inhibitors in PARPi-resistant BRCA-mutant ovarian cancer cell lines. (AID 1963452; calls by dose curve; note: potency is the fitted concentration of half-maximal effect); details: PEO1/OlaR viability, CellTiter-Glo luminescence, 96 h; for Z-AUC: stronger effect = lower value
Summary of the method: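 PEO1, PEO4 and PEO1/OlaR ovarian cancer cells, 600 per well, exposed 96 h at 37C to a dilution series. Viability read by CellTiter-Glo luminescence, normalized to DMSO and empty wells; activity summarized as Z-AUC.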

[7] = measured here: PEO1 parental Z-AUC

Sequence of Phospholipid hydroperoxide glutathione peroxidase GPX4 (Homo sapiens) (P36969 whole entry, looked up): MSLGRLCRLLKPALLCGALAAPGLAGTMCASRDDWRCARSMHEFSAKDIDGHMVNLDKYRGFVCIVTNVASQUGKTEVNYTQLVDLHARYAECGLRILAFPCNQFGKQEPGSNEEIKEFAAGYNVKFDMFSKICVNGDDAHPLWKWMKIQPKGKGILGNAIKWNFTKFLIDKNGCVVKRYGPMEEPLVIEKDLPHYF
Sequence of Glutathione peroxidase 1 (Homo sapiens) (P07203 whole entry, looked up): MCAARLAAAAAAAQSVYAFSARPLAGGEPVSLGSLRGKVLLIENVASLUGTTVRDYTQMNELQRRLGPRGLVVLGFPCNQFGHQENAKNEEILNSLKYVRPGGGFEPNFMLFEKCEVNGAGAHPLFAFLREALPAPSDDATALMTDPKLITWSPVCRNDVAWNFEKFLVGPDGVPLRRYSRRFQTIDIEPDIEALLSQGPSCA

Row | SMILES | Potency [1] | Potency [2] | Potency [3] | Potency [4] | Potency [5] | Z-AUC [6] | Z-AUC [6, 7] | Z-AUC ([6]; measured here: PEO4 Z-AUC) | Potency [6] | activity change, negative = inhibition [1] | outcome [4] | outcome [5] | activity change, negative = inhibition [5] | activity change, negative = viability loss [2] | activity change, negative = cell killing [3] | activity, negative = inhibition [4]
1 | O=C1NC(=O)[C@@H](c2cn3c4c(cccc24)CCC3)[C@@H]1c1c[nH]c2ccccc12 | inactive | 1.32 µM (active) | 1.05 µM (active) | inactive | inactive | 0.925 (inactive) | 0.797 | 0.765 |  |  |  |  |  |  |  | 
2 | COc1cc2nccc(Oc3ccc(NC(=O)c4cn(C(C)C)c(=O)n(-c5ccc(F)cc5)c4=O)cc3F)c2cc1OC | inactive | inactive | inactive | inactive | inactive | -0.766 (inactive) | -0.766 | -0.777 |  |  |  |  |  |  |  | 
3 | CC[C@H]1OC(=O)[C@H](C)C(=O)[C@H](C)[C@@H](O[C@H]2O[C@H](C)C[C@H](N(C)C)[C@H]2O)[C@](C)(OC)C[C@@H](C)C(=O)[C@H](C)[C@H]2N(CCCCn3cnc(-c4cccnc4)c3)C(=O)O[C@]12C | inactive | inactive | inactive | inactive | inactive | 0.729 (inactive) | 0.267 | -0.0116 |  |  |  |  |  |  |  | 
4 | CCC1CCCCN1C(=O)n1ncc(C(O)(c2ccccc2)c2ccccc2)n1 (centres undefined) | inactive | 10.5 µM (active) | 14.8 µM (active) | inactive | inactive | 0.1 (inactive) | 0.47 | 0.409 |  |  |  |  |  |  |  | 
5 | COc1ccc(C(=O)N2CCN(C(=O)/C=C/c3ccc(Br)cc3)CC2)cc1 | inactive | inactive | inactive | inactive | inactive | 1.19 (inactive) | 1.01 | 1.05 |  |  |  |  |  |  |  | 
6 | CC(C)n1c(=O)cc(N[C@@H](C)c2ccccc2)[nH]c1=O | inactive | inactive | inactive | inactive | inactive | -0.0266 (inactive) | 0.859 | 1.05 |  |  |  |  |  |  |  | 
7 | COc1cc(OCc2cccc(-c3ccccc3)c2C)cc(OC)c1CN1CCCC[C@H]1C(=O)O | inactive | inactive | inactive | inactive | inactive | -0.024 (inactive) | -0.135 | -0.37 |  |  |  |  |  |  |  | 
8 | CNCCCOc1cc(F)c(-c2c(Cl)nc3ncnn3c2N[C@@H](C)C(F)(F)F)c(F)c1 | inactive | 0.0661 µM (active) | 0.0468 µM (active) | inactive | inactive |  | -1.35 | -1.7 | 0.155 µM (active) |  |  |  |  |  |  | 
9 | O=C(NO)c1cnc(NC2(c3cccc(F)c3)CCCCC2)nc1 | inactive | 14.8 µM (active) | 14.8 µM (active) | inactive | inactive | -1.41 (inactive) | -0.775 | -0.635 |  |  |  |  |  |  |  | 
10 | Cn1cc(-c2nc(N[C@@H]3CCCC[C@@H]3N)c(F)c3c2C(=O)NC3)cn1 |  | 0.662 µM (active) | 0.59 µM (active) |  |  | 0.172 (inactive) | 0.884 | 0.422 |  | -16.3% [at 5.1 µM] (inactive) | inactive [at 4.49 µM] | inactive [at 4.52 µM] |  |  |  | 
11 | COc1ccccc1C(=O)Nc1cc2c(cc1N1CCCCC1)n(C)c(=O)n2C | inactive | inactive | inactive | inactive | inactive | 1.08 (inactive) | 0.729 | 0.646 |  |  |  |  |  |  |  | 
12 | COc1cc(C)[nH]c(=O)c1CN1CCc2c(Cl)cc([C@H](OC)C3COC3)c(Cl)c2C1=O | inactive | inactive | inactive | inactive | inactive | 1.05 (inactive) | 0.817 | 0.549 |  |  |  |  |  |  |  | 
13 | O=C1Cc2cc(C(=O)NC3C[C@H]4CC[C@@H](C3)N4S(=O)(=O)CC3CCN(CCCC(F)(F)F)CC3)c(Cl)cc2N1 (some centres undefined) | inactive | inactive | inactive | inactive | inactive | -0.571 (inactive) | -0.873 | -0.957 |  |  |  |  |  |  |  | 
14 | Cc1[nH]cnc1CN1CCN(C(=O)N[C@@H](CC(C)C)C(=O)O)[C@@H](Cc2ccccc2)C1=O | inactive | inactive | inactive | inactive | inactive | -0.059 (inactive) | 0.199 | 0.0254 |  |  |  |  |  |  |  | 
15 | CCn1c(=O)c(-c2ccc(-c3cncc(C)n3)cc2Cl)cc2cnc(NCCC3CCN(C)CC3)nc21 |  | 1.18 µM (active) | 1.32 µM (active) |  |  | 1.53 (inactive) | 0.823 | 1.06 |  | -29.5% [at 5.1 µM] (inactive) | inactive [at 4.49 µM] |  | -3.33% [at 4.52 µM] (inactive) |  |  | 
16 | CNC(=O)Cn1cc(-c2ccc3c(c2)C(F)CC32NC(=O)N(CC(=O)N(Cc3ccc(F)cc3)C(C)C(F)(F)F)C2=O)cn1 (centres undefined) | inactive | 0.0833 µM (active) | 0.132 µM (active) | inactive | inactive | 0.772 (inactive) | 0.67 | 0.562 |  |  |  |  |  |  |  | 
17 | COc1ccc(-c2oc3c(CC=C(C)C)c(OC4O[C@H](CO)[C@@H](O)[C@H](O)[C@H]4O)cc(O)c3c(=O)c2OC2O[C@@H](C)[C@H](O)[C@@H](O)[C@H]2O)cc1 (some centres undefined) | inactive | inactive | inactive | inactive | inactive | 0.153 (inactive) | 0.0996 | 0.222 |  |  |  |  |  |  |  | 
18 | O=C(/C=C/c1ccc(/C=C/C(=O)Nc2ccc(C3=NCCN3)cc2)cc1)Nc1ccc(C2=NCCN2)cc1 |  |  |  |  |  | 0.122 (inactive) | 0.179 | 0.581 |  | -3.84% [at 5.1 µM] (inactive) |  |  | -10.1% [at 4.52 µM] (inactive) | -16.1% [at 4.96 µM] (inactive) | -11% [at 4.96 µM] (inactive) | 2.37% [at 4.49 µM] (inactive)
